Source: PubChem
Compounds with a hit are over-represented: about 0.52% of the library has one in this group of screens.
GCN5L2 inh: inhibitors of human GCN5L2 histone acetyltransferase | GCN5L2 HAT assay, ThioGlo1 CoA-SH fluorescence | Potency, µM (doses to about 58.9 µM), for the others: at the top dose activity change, negative = inhibition, hits mostly inhibitors | 0.21% of 390,000 active | AID 504327
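Fluorescence readout, Ex340nm/Em540nm: ThioGlo1 (50uM final) reacts with free CoA thiol released as 20nM GCN5L2 acetylates H3(1-25) peptide (75uM) using acetyl-CoA (70uM). Compound and enzyme sat 15 min beforehand; 20 min room-temperature reaction.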
uPA generation: inhibitors of cell surface uPA generation; cell surface uPA generation assay, qHTS; Potency, µM (doses to about 38.3 µM), inactives show at the highest dose activity change, negative = inhibition, actives largely listed as inhibitors; 0.31% of 330,000 active; AID 540303; active = well fitted inhibition curve with a large enough effect; inconclusive = small, poorly fitted or top-dose-only effect; inactive = no such curve, though single readings can be large or run the other way; tested in mouse RAW 264.7 cells; also: nearly all actives have a fitted effect of over 55% in size
RGS4 inhibitor: human RGS4 inhibition. P49798. Potency, µM (top dose mostly 114 µM), inactives show top-dose activity change, negative = inhibition, hits mostly inhibitors. 0.039% of 390,000 active. Transcreener GDP fluorescence polarization, RGS4-accelerated GTP hydrolysis; also: nearly all actives have a fitted effect of over 75% in size
Target sequence (P49798 whole entry, looked up): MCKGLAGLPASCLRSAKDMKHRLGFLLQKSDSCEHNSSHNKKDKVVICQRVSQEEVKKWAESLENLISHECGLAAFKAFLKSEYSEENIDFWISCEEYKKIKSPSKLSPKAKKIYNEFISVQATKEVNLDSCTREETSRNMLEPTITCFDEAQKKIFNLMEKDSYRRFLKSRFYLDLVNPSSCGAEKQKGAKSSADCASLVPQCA
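MLSMR compounds (23 nl, pin-transferred) preincubated 10 min at room temperature with a 500nM (2x) first reagent, then RGS4 at 900nM (2x) plus Transcreener GDP mix added; fluorescence polarization (620/688 nm) read before and after 90 min at 30 °C.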
Eya2 phos inh: inhibitors of human Eya2 phosphatase activity. recombinant Eya2, OMFP fluorescence dephosphorylation (OMFP is methylfluorescein phosphate). Potency, µM (doses to about 76.9 µM), inactives show top-dose activity, negative = inhibition, actives largely listed as inhibitors. 0.006% of 330,000 active
Target sequence (O00167 whole entry, looked up): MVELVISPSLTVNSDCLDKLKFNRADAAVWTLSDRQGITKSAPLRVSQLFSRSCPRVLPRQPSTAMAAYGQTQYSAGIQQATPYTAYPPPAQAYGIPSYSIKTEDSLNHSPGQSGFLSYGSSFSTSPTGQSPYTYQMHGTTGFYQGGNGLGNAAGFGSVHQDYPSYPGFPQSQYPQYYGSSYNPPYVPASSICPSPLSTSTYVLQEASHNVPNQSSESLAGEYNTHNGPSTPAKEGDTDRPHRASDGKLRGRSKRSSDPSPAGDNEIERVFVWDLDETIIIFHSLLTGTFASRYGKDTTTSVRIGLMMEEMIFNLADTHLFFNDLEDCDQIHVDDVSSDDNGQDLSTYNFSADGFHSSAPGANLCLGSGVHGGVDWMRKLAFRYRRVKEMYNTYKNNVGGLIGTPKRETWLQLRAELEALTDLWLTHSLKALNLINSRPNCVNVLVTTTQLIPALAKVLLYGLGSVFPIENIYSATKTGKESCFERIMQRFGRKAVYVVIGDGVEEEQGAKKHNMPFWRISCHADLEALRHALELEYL
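Eya2 protein (added as 0.2 uM solution) was preincubated with compound for 10 min at ambient temperature in 50 mM HEPES pH 7.5, 50 mM NaCl, 5 uM MgCl2, 0.05% BSA, 1 mM DTT. OMFP (added at 50 uM) then reacted 10 min; fluorescence read at 485/525 nm.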
Chronic BCR inh: chronic active BCR signaling inhibition | 0.05% of 340,000 active | ABC-DLBCL IkBa-CBG/CBR reporter, luminescence ratio, 4 h | Potency, µM (top dose mostly 46.1 µM), for the others: top-dose activity change, negative = inhibition, usual class: inhibitors | AID 493014; active = well fitted inhibition curve with a large enough effect in the signal ratio, with a control signal flat, not every such curve was filed as active; inconclusive = small, poorly fitted or top-dose-only effect, or effect the other way, or a change in a side signal; the % refers to the signal ratio;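 also: plate controls were basal doxycycline-induced cells for no effect and cells given 10 µM MG132 for full effect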
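Concentration-response series (up to 46 uM) were applied to TMD8 dual-reporter cells for 4 h at 37C with doxycycline. Green/red ratio, after filter-overlap correction, defined %Activity; red signal alone was normalised to basal cells and zero luminescence.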
USP2a inh: USP2a (human) protease inhibition | Potency, µM (titrated, usually from 38.3 µM), inactives show top-dose activity change, negative = inhibition, hits mostly inhibitors | USP2 core, Ub-CHOP2 coupled fluorogenic reporter, 485/531 | 0.01% of 330,000 active | O75604;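 also: plate controls were DMSO wells for no effect and full inhibition by NEM control for full effect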
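Cell-free coupled assay: 10nM USP2 core preincubated 30min RT with compound in Tris-HCl pH 8.0/CaCl2/CHAPS buffer, then 25nM Ub-CHOP2 and 25nM reporter substrate; fluorescence (Ex 485/Em 531) read after 60min RT, normalized to NEM inhibition, concentration-response curves fitted.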
Starred values were filed as active, the others as inactive; ? = inconclusive; . = no result shown; ! = not confirmed by another sample; [ ] = dose if it differs, or a comment. Unless noted, calls follow the shape of the dose curve; as a rule, active = well fitted curve in the direction sought with a large enough effect; inconclusive = small, poorly fitted or top-dose-only effect, or another doubt; inactive = no such curve, though single readings can be large; an effect the other way counts as inactive or inconclusive. Unless noted, % is scaled to controls: 0 for no effect and ±100 for the full control effect; potency is read from the fitted curve at half-maximal effect.

SMILES	GCN5L2 inh	uPA generation	RGS4 inhibitor	Eya2 phos inh	Chronic BCR inh	USP2a inh
O=C(Nc1cccnc1)c1ccc(Cl)c(S(=O)(=O)N2CCCCC2)c1	-12.8%	0.8%	14.4%	6.2%	0.5%	0.6%
Cn1c(CC(=O)Nc2ccccc2)cc2ccccc21	0.6%	4.47µM*	18.1%	0.2%	-4.3%	4.0%
CC(=O)NCCc1c(Cc2ccccc2)[nH]c2ccccc12	2.0%	.	26.7µM*!	.	.	.
CC(C)(C)c1ccc(/C=N/NC(=S)NCc2ccccc2)cc1	-16.5%	-4.7%	1.1%	0.9%	5.0%	1.1%
O=c1c(C(c2ccccc2)c2c(O)sc3ccccc3c2=O)c(O)sc2ccccc12	25.1µM*	-0.1%	0.4%	0.2%	-0.1%	4.9%
COC(C(=O)C(O)C(C)O)C1Cc2cc3cc(OC4CC(OC5CC(O)C(O)C(C)O5)C(O)C(C)O4)c(C)c(O)c3c(O)c2C(=O)C1OC1CC(OC2CC(OC3CC(C)(O)C(O)C(C)O3)C(O)C(C)O2)C(O)C(C)O1 (centres undefined)	0.2%	.	.	.	.	.
O=[N+]([O-])c1ccccc1S(=O)(=O)N1CCN(c2nc(-c3ccccc3)nc3ccccc23)CC1	.	.	30.3%	.	.	.
COc1cc(CN2CCc3ccccc3C2)ccc1O	0.1%	2.82µM*	21.0%	7.1%	?	0.2%
COc1cc(NC(=O)NC(C)c2c(-n3cccc3)sc3c2CCN(C)C3)cc(OC)c1 (centres undefined)	-0.4%	.	-22.8%	.	?	.
CN(C)S(=O)(=O)c1ccc(N2C(=O)CC2(/C=C/c2ccccc2)C(=O)NC2CCCC2)cc1 (centres undefined)	-7.7%	-1.0%	-25.2%	4.8%	1.2%	2.8%
O=c1[nH]c(CN2CCN(c3ccc(O)cc3)CC2)nc2scc(-c3ccc(Cl)cc3)c12	-2.4%	5.01µM*	-32.0%	-3.4%	?	-3.0%
COc1cc(OC)c2c(-c3ccccc3)cc(=O)oc2c1C(CCN1CCCCC1)c1ccc(N(C)C)cc1 (centres undefined)	22.7%	10µM*	6.5%	-10.0%	-7.6%	7.1%
Cc1ccc(CN2C(=O)C(=O)c3cc(C)ccc32)cc1	-4.8%	?	-33.5%	4.3%	?	1.9%
Nc1ccc(O)c2c1C(=O)c1ccccc1C2=O	?	?	-34.7%	-13.3%	11.4%	3.5%
c1ccc(N=c2nc(-c3ccccc3)n(-c3ccccc3)s2)cc1	.	.	-35.7%	.	.	.
CC(C)(C)c1ccc(/C=C/C(=O)NC2=NCCS2)cc1	-1.5%	2.4%	-24.8%	10.4%	9.4%	2.6%
CCn1c(=O)cc(SCC(=O)N2CCN(c3ccccn3)CC2)c2ccccc21	-0.9%	-2.3%	16.4%	16.1%	16.4µM*	-1.8%
CC1CCN(c2ccc(-c3cccs3)nn2)CC1	-24.9%	0.891µM*	-11.9%	-10.1%	?	-4.3%
CCC(=O)NC1=C(Cl)C(=O)C(NC(=O)CC)=C(Cl)C1=O	28.2µM*	6.5%	-131.7%	-3.4%	?	-0.8%
O=c1[nH][nH]c(=S)n1C1CCCCC1	15.8µM*	-0.4%	-128.4%	-15.7%	-0.5%	-0.6%
O=C1CC(c2ccccc2)Cc2[nH]c(=O)c(C(=O)Nc3cccc(F)c3)cc21 (centres undefined)	-14.7%	.	-17.2%	.	.	.
O=C(O)c1cccc(NC(=O)c2ccc(Cl)c(S(=O)(=O)N3CCCCCC3)c2)c1	1.6%	6.31µM*	18.9%	-11.2%	12.6%	2.0%
O=C(O)C(Cc1ccccc1)N1C(=O)/C(=C/C=C/c2ccco2)SC1=S (centres undefined)	8.91µM*	0.4%	?	-2.5%	12.9%	?
CCCN1C(=O)C(=O)c2cc(C)ccc21	-5.8%	3.16µM*	-13.2%	8.7%	-0.6%	4.1%
Oc1cc(O)cc(-c2cc3ccc(O)cc3o2)c1	.	-6.6%	-33.3%	.	.	.
SMILES	GCN5L2 inh	uPA generation	RGS4 inhibitor	Eya2 phos inh	Chronic BCR inh	USP2a inh
CC1(C)Oc2cc3oc(-c4cc(O)cc(O)c4)cc3cc2CC1O (centres undefined)	.	8.91µM*	3.9%	.	.	.
Cc1ccc(C)c(NS(=O)(=O)c2cc3c(cc2Cl)NC(=O)CO3)c1	-11.2%	.	-13.9%	.	.	.
COc1cc(CN2CCc3ccccc3C2)cc([N+](=O)[O-])c1O	0.7%	-3.2%	7.5%	-5.1%	?	1.3%
Cc1ccc2c(c1)C(=O)C(=O)N2CCOc1ccccc1	-5.6%	-2.4%	-27.6%	1.8%	?	8.2%
Cc1cc(C)n(Cc2ccc(C(=O)O)cc2)n1	0.0%	14.0%	10.7%	-5.2%	0.5%	2.6%
C=CCNC(=S)N/N=C/c1cn(C)c2ccccc12	11.6%	0.1%	-32.1%	-6.7%	17.8µM*	-6.5%
C=CCNC(=S)N/N=C/c1ccc(C(C)(C)C)cc1	-13.3%	-2.2%	-14.8%	-2.5%	11.2µM*	-1.0%
COc1ccc2c(c1OC)C(=O)N1C2SC(C)(C)[C@H]1C(=O)NC1CCCC1 (some centres undefined)	31.6µM*	-7.0%	28.2%	8.0%	-7.0%	-1.9%
CCc1cc(=S)n2c([nH]c3ccccc32)c1C#N	28.2µM*	-2.9%	?	12.9%	?	-6.3%
COc1ccccc1N1CCN(c2ncnc3c2cnn3-c2ccc(C)cc2)CC1	-1.8%	.	0.5%	.	1.7%	.
CCOc1ccc(NC(=O)C2Cc3ccccc3N2C(=O)c2ccccc2)cc1 (centres undefined)	23.4%	.	-13.5%	.	.	.
Nc1ncnc2c1nc(Sc1ccc(Cl)cc1)n2[C@H]1OC2COP(=O)(O)O[C@@H]2C1O (some centres undefined)	0.0%	.	-1.1%[56.9 µM]	5.2%	.	.
Cc1ccc(S(=O)(=O)Cc2nc(-c3ccc(C(=O)NCc4ccccc4F)cc3)oc2C)cc1	25.1µM*	.	-3.2%	.	.	.
CCC(=O)NC1=C(NC(C)c2ccccc2)C(=O)c2ccccc2C1=O (centres undefined)	-3.2%	-3.7%	-5.7%	-23.9%	?	-8.3%
Cc1ccc(-n2ncc(C(=O)Nc3cc(Cl)cc(Cl)c3)c2C2CCNCC2)cc1C	-5.9%	11.2µM*	3.4%	4.8%	?	1.8%
COCC(=O)N1CCC[C@@]2(CCN(C(=O)Nc3cccc(F)c3)C2)C1	-9.1%	.	.	.	.	.
Cn1nnnc1Sc1ncnc2scc(-c3cccc(S(C)(=O)=O)c3)c12	-2.0%	-6.1%	-15.3%	-0.1%	-5.0%	-4.7%
CCCN(CCc1cccs1)[C@H]1CCc2c(O)cccc2C1	-2.7%	.	.	.	.	.
COc1ccccc1-c1cc(NCc2cnc(C)cn2)ncn1	20µM*	.	.	.	.	.
CCc1ccc(NC(=O)C2CCCN(c3nn4cc(-c5ccc(OC)cc5)nc4s3)C2)cc1 (centres undefined)	-1.7%	.	-7.4%	.	.	.
